Results from PubChem BioAssay AID1159580 (chemical genetic matrix, 2015).
Out of some 5,500 compounds screened, about 2,000 (36%) were called active. Roughly 18% stayed inconclusive and do not appear here. Rule as the data show it: active = normalized growth mostly below about 0.91 (no sharp cut-off); inconclusive = no clear call, values can overlap the other calls; inactive = mostly above about 0.92. Some of the results follow.

Experiment: chemical genetic growth profiling, strain panel (AID 1159580);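 also: tested at 20 µM; growth read once vehicle control cultures reached saturation at 30 °C; 1 = growth at the plate median or of vehicle wells; lower values mean less growth of the strain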
Settings: growth OD

Measured: normalized growth

O=C1C[C@@H](c2ccccc2)Oc2cc(O)cc(O)c21
active: S. cerevisiae deletion strains, locus YDL192W, strain arf1, stronger effect = lower value 0.871 | S. cerevisiae deletion strains, locus YDR318W, strain mcm21, stronger effect = lower value 0.875 | S. cerevisiae deletion strains, locus YDR502C, strain sam2, stronger effect = lower value 0.892 | S. cerevisiae deletion strains, locus YGL248W, strain PDE1, stronger effect = lower value 0.884 | S. cerevisiae deletion strains, locus YGR135W, strain pre9, stronger effect = lower value 0.843 | S. cerevisiae deletion strains, locus YGR252W, strain gcn5, stronger effect = lower value 0.595 | S. cerevisiae deletion strains, locus YKL009W, strain mrt4, stronger effect = lower value 0.847 | S. cerevisiae deletion strains, locus YKR001C, strain vps1, stronger effect = lower value 0.878 | S. cerevisiae deletion strains, locus YLR058C, strain SHM2, stronger effect = lower value 0.887 | S. cerevisiae deletion strains, locus YLR342W, strain FKS1 (second series), stronger effect = lower value 0.79 | S. cerevisiae deletion strains, locus YLR418C, strain cdc73, stronger effect = lower value 0.711 | S. cerevisiae deletion strains, locus YML032C, strain rad52, stronger effect = lower value 0.864 | S. cerevisiae deletion strains, locus YMR223W, strain ubp8, stronger effect = lower value 0.862 | S. cerevisiae deletion strains, locus YNL298W, strain CLA4, stronger effect = lower value 0.877 | S. cerevisiae deletion strains, locus YNL307C, strain MCK1, stronger effect = lower value 0.901 | S. cerevisiae deletion strains, locus YOR184W, strain ser1, stronger effect = lower value 0.757 | S. cerevisiae deletion strains, locus YPR167C, strain met16, stronger effect = lower value 0.909
inactive: S. cerevisiae deletion strains, locus YBR021W, strain FUR4, stronger effect = lower value 0.958 | S. cerevisiae deletion strains, locus YBR229C, strain ROT2, stronger effect = lower value 0.927 | S. cerevisiae deletion strains, locus YCL029C, strain bik1, stronger effect = lower value 0.939 | S. cerevisiae deletion strains, locus YDL035C, strain GPR1, stronger effect = lower value 0.884 | S. cerevisiae deletion strains, locus YDL074C, strain BRE1, stronger effect = lower value 0.858 | S. cerevisiae deletion strains, locus YDL101C, strain DUN1, stronger effect = lower value 0.899 | S. cerevisiae deletion strains, locus YDL134C, strain PPH21, stronger effect = lower value 0.903 | S. cerevisiae deletion strains, locus YDL185W, strain tfp1, stronger effect = lower value 0.932 | S. cerevisiae deletion strains, locus YDR101C, strain arx1, stronger effect = lower value 0.943 | S. cerevisiae deletion strains, locus YDR150W, strain NUM1, stronger effect = lower value 0.949 | S. cerevisiae deletion strains, locus YDR162C, strain NBP2, stronger effect = lower value 0.859 | S. cerevisiae deletion strains, locus YDR388W, stronger effect = lower value 0.95 | S. cerevisiae deletion strains, locus YEL061C, strain CIN8, stronger effect = lower value 0.957 | S. cerevisiae deletion strains, locus YER110C, stronger effect = lower value 0.924 | S. cerevisiae deletion strains, locus YER155C, strain BEM2, stronger effect = lower value 0.955 | S. cerevisiae deletion strains, locus YER167W, strain BCK2, stronger effect = lower value 0.947 | S. cerevisiae deletion strains, locus YGL078C, strain dbp3, stronger effect = lower value 0.947 | S. cerevisiae deletion strains, locus YGL086W, strain mad1, stronger effect = lower value 1 | S. cerevisiae deletion strains, locus YGR078C, strain PAC10, stronger effect = lower value 0.86 | S. cerevisiae deletion strains, locus YHR030C, strain SLT2, stronger effect = lower value 0.97 | S. cerevisiae deletion strains, locus YHR079C, strain IRE1 (second series), stronger effect = lower value 0.952 | S. cerevisiae deletion strains, locus YHR094C, strain hxt1, stronger effect = lower value 0.934 | S. cerevisiae deletion strains, locus YHR129C, strain ARP1, stronger effect = lower value 0.942 | S. cerevisiae deletion strains, locus YHR200W, strain rpn10, stronger effect = lower value 0.942 | S. cerevisiae deletion strains, locus YIL066C, strain RNR3, stronger effect = lower value 0.887 | S. cerevisiae deletion strains, locus YIL073C, strain SPO22, stronger effect = lower value 0.91 | S. cerevisiae deletion strains, locus YIL125W, strain kgd1, stronger effect = lower value 0.957 | S. cerevisiae deletion strains, locus YIR030C, strain dcg1, stronger effect = lower value 0.942 | S. cerevisiae deletion strains, locus YJL095W, strain BCK1, stronger effect = lower value 0.816 | S. cerevisiae deletion strains, locus YJL134W, strain LCB3, stronger effect = lower value 0.963 | S. cerevisiae deletion strains, locus YJL168C, strain set2, stronger effect = lower value 0.961 | S. cerevisiae deletion strains, locus YJL187C, strain SWE1 (second series), stronger effect = lower value 0.893 | S. cerevisiae deletion strains, locus YJR043C, strain POL32, stronger effect = lower value 0.906 | S. cerevisiae deletion strains, locus YJR075W, strain HOC1, stronger effect = lower value 0.919 | S. cerevisiae deletion strains, locus YKL068W, stronger effect = lower value 0.949 | S. cerevisiae deletion strains, locus YKL085W, strain MDH1 (second series), stronger effect = lower value 0.929 | S. cerevisiae deletion strains, locus YKL085W, strain MDH1, stronger effect = lower value 0.929 | S. cerevisiae deletion strains, locus YKL190W, strain CNB1, stronger effect = lower value 0.955 | S. cerevisiae deletion strains, locus YLR039C, strain RIC1, stronger effect = lower value 0.711 | S. cerevisiae deletion strains, locus YLR102C, strain apc9, stronger effect = lower value 0.957 | S. cerevisiae deletion strains, locus YLR262C, strain YPT6, stronger effect = lower value 0.656 | S. cerevisiae deletion strains, locus YLR268W, strain sec22, stronger effect = lower value 0.943 | S. cerevisiae deletion strains, locus YLR330W, strain CHS5, stronger effect = lower value 0.946 | S. cerevisiae deletion strains, locus YLR371W, strain rom2, stronger effect = lower value 0.968 | S. cerevisiae deletion strains, locus YML016C, strain PPZ1, stronger effect = lower value 0.96 | S. cerevisiae deletion strains, locus YML124C, strain tub3, stronger effect = lower value 0.947 | S. cerevisiae deletion strains, locus YMR078C, strain ctf18, stronger effect = lower value 0.929 | S. cerevisiae deletion strains, locus YMR307W, strain GAS1, stronger effect = lower value 0.742 | S. cerevisiae deletion strains, locus YNL067W, strain RPL9B, stronger effect = lower value 0.884 | S. cerevisiae deletion strains, locus YNL128W, strain TEP1, stronger effect = lower value 0.936 | S. cerevisiae deletion strains, locus YNL153C, strain GIM3, stronger effect = lower value 0.895 | S. cerevisiae deletion strains, locus YNL233W, strain BNI4, stronger effect = lower value 0.886 | S. cerevisiae deletion strains, locus YNL250W, strain rad50, stronger effect = lower value 0.954 | S. cerevisiae deletion strains, locus YNL271C, strain bni1, stronger effect = lower value 0.93 | S. cerevisiae deletion strains, locus YNL322C, strain KRE1, stronger effect = lower value 0.938 | S. cerevisiae deletion strains, locus YNR052C, strain pop2, stronger effect = lower value 0.943 | S. cerevisiae deletion strains, locus YOL012C, strain htz1 0.987 | S. cerevisiae deletion strains, locus YOL147C, strain pex11, stronger effect = lower value 0.933 | S. cerevisiae deletion strains, locus YOR061W, strain CKA2, stronger effect = lower value 0.934 | S. cerevisiae deletion strains, locus YOR069W, strain VPS5, stronger effect = lower value 0.943 | S. cerevisiae deletion strains, locus YOR136W, strain idh2, stronger effect = lower value 0.968 | S. cerevisiae deletion strains, locus YOR144C, strain elg1, stronger effect = lower value 0.945 | S. cerevisiae deletion strains, locus YOR316C, strain cot1, stronger effect = lower value 0.943 | S. cerevisiae deletion strains, locus YPL055C, strain LGE1, stronger effect = lower value 0.844 | S. cerevisiae deletion strains, locus YPL241C, strain CIN2, stronger effect = lower value 0.955 | S. cerevisiae deletion strains, locus YPR119W, strain clb2, stronger effect = lower value 0.949 | S. cerevisiae deletion strains, locus YPR141C, strain kar3, stronger effect = lower value 0.955 | S. cerevisiae deletion strains, locus YPR163C, strain tif3, stronger effect = lower value 0.927 | S. cerevisiae deletion strains, strain wtn01, stronger effect = lower value 0.99 | S. cerevisiae strains, strain wild type, stronger effect = lower value 0.927
